Test results published in PubChem BioAssay AID504333 (National Center for Advancing Translational Sciences (NCATS), 2011).
The campaign covered roughly 360,000 compounds. About 16,000 (4.4%) were called active. Entries that show only a call come without a potency. Roughly 9% stayed inconclusive and do not appear here. Calls follow the shape of the dose curve; as a rule, active = well fitted inhibition curve with a large enough effect; inconclusive = small, poorly fitted or top-dose-only effect; inactive = no such curve, though single readings can be large or run the other way. For the sample, actives were picked, then their nearest neighbours and some compounds at random.

These molecules were tested against Bromodomain adjacent to zinc finger domain protein 2B (Homo sapiens) (UniProt Q9UIF8) (assay: qHTS Assay for Inhibitors of BAZ2B). Conditions: AlphaScreen BAZ2B-H3K14Ac peptide displacement; series mostly up to 114 µM.
Summary of the method: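 AlphaScreen luminescence quantifies BAZ2B engagement of H3K14Ac peptide; the protein and biotinylated peptide are both at 50 nM final, buffer PBS pH 7.4 with 0.01% Tween-20, all steps at room temperature.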
Also: nearly all actives have a fitted effect of over 60% in size.
Potency is read from the fitted curve at half-maximal effect.

Bromodomain adjacent to zinc finger domain protein 2B (Homo sapiens), sequence (Q9UIF8 whole entry, looked up, the tested form may be a part): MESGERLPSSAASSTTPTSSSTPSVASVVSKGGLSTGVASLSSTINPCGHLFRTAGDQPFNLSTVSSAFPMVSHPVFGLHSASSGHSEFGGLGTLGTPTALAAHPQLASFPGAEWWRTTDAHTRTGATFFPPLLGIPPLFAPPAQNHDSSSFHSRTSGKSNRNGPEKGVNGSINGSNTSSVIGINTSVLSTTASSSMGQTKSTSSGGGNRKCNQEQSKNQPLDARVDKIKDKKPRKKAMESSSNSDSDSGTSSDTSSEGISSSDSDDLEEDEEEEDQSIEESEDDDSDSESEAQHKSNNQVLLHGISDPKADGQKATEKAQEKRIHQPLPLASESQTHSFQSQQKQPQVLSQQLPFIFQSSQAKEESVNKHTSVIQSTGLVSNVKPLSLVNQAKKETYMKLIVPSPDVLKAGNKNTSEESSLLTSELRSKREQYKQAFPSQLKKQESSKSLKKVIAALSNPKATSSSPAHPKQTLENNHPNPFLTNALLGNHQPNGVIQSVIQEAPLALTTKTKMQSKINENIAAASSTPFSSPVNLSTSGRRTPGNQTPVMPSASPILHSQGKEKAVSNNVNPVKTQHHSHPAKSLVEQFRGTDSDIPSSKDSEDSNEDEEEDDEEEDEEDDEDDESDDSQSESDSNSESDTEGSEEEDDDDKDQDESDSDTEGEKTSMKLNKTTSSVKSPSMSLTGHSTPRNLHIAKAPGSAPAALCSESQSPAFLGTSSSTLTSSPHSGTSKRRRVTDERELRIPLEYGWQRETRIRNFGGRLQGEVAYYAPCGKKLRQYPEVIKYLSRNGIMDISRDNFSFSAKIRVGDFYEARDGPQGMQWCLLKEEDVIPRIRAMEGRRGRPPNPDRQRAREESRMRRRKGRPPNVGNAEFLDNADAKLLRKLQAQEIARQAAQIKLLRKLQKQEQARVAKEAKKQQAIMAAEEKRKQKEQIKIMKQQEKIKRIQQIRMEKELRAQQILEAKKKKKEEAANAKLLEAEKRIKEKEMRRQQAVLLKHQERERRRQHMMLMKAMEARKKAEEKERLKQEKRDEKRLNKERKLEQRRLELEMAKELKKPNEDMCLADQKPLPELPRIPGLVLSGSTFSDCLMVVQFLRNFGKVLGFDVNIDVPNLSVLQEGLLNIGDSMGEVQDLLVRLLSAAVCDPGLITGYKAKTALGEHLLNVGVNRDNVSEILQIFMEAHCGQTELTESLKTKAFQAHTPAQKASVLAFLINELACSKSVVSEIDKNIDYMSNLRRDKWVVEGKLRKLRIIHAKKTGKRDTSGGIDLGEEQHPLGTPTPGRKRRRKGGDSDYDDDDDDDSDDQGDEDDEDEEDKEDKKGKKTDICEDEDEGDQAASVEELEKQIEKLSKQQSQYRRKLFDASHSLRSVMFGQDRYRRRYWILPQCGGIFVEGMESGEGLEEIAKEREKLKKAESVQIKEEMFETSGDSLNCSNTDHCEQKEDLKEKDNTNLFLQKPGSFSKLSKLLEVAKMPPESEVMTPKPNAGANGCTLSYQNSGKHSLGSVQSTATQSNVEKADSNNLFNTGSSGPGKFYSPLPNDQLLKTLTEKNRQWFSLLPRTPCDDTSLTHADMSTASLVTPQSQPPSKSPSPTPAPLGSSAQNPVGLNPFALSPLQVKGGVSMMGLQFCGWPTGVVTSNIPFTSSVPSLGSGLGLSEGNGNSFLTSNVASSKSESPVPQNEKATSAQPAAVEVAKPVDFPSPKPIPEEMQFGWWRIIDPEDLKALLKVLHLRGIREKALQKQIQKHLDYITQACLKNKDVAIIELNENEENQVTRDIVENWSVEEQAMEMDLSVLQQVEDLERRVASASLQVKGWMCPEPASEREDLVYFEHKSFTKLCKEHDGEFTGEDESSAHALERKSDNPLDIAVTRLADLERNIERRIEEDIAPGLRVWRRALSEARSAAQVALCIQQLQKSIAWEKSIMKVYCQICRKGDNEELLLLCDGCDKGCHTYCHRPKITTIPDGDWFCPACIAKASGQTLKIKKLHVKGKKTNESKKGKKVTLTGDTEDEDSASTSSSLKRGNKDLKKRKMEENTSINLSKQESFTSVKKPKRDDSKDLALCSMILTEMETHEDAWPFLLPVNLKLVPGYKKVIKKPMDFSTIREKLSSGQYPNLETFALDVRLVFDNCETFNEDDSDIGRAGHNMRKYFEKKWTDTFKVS

| Structure (SMILES) | Potency |
| --- | --- |
| Cc1ccc(C)c(N2CCN(S(=O)(=O)c3ccc4c(c3)C(C(C)C)C(=O)N4)CC2)c1 (stereo unspecified) | inactive |
| CCC1CCCCN1Cc1c(O)ccc2c(=O)c(Oc3ccccc3Cl)c(C(F)(F)F)oc12 (stereo unspecified) | inactive |
| COc1ccc(CCNC(=O)C(=O)NCC2OCCN2S(=O)(=O)c2ccc(F)cc2)cc1OC (stereo unspecified) | inactive |
| COc1ccc(NC(=O)c2ccc3oc(=O)c(S(=O)(=O)c4ccc(F)cc4)cc3c2)c(OC)c1 | inactive |
| O=C(COc1ccc(Cl)cc1)Nc1ccc2c(c1)OCO2 | inactive |
| COc1ccc(-c2nc3c(c(SCC(=O)Nc4ccc(C(=O)O)cc4)n2)Cc2ccccc2O3)cc1 | 8.91 µM (active) |
| COc1cc(C)ccc1OCCSc1nc2ccc(NC(=O)c3ccc(C)cc3)cc2s1 | inactive |
| COc1ccc(CCC(=O)NCCc2csc(-c3ccc(Cl)cc3)n2)cc1 | inactive |
| COc1ccc(OC)c(Nc2nc(-c3ccc(O)c(O)c3)cs2)c1 | 50.1 µM (active) |
| O=C(NCCS(=O)(=O)N1CCN(c2ccc(F)cc2)CC1)c1ccccc1Br | inactive |
| O=C(Cc1ccc(F)cc1)N/N=C/c1ccc2c(c1)OCO2 | inactive |
| CCCCOc1ccc(Cn2c(=O)oc3ccc(C)cc32)cc1OC | inactive |
| CCOc1ccccc1NC(=O)Cn1c(=O)n(-c2cccc(C)c2)c(=O)c2c1c1cc(OC)ccc1n2C | inactive |
| O=C(NCc1cccnc1)c1cn(-c2ccccc2)nc1-c1cccs1 | inactive |
| COc1ccc(-c2noc(CSc3nc(C)cc(=O)[nH]3)n2)cc1OC | inactive |
| O=C(c1cncc(Br)c1)N1CCN(c2ccc([N+](=O)[O-])cc2)CC1 | inactive |
| Cc1ccc2nc(-c3ccc(Br)cc3)cn2c1 | inactive |
| Cc1cccc(NC(=S)NCCN(C2CCCCC2)C2CCCC2)c1 | inactive |
| CCC(=O)N1N=C(c2ccc(OC)cc2)CC1c1cn(-c2ccccc2)nc1-c1cccs1 (stereo unspecified) | inactive |
| O=C(c1cc(-c2ccco2)nc2ccccc12)N(Cc1nnc(-c2ccc(Cl)cc2)o1)C1CC1 | inactive |
| COc1ccc(C(=O)Nc2cccc(C(=O)OCc3cc(=O)n4c5c(sc4n3)CCCC5)c2)cc1 | inactive |

| Structure (SMILES) | Potency |
| --- | --- |
| CCCCN1C(=O)C(C)=C(C)C1OCCc1ccc(OC)c(OC)c1 (stereo unspecified) | inactive |
| CCOC(=O)c1cccc(NC(=O)c2cc(S(=O)(=O)N3CCCC(C)C3)cn2C)c1 (stereo unspecified) | inactive |
| CCOc1ccc(CCNC(=O)c2csc3c2CCCCC3)cc1 | inactive |
| c1ccc(-c2ccc(OCCN3CCOCC3)cc2)cc1 | inactive |
| O=C(NCc1ccc(Cl)cc1)c1cc2c(nc3sccn32)s1 | inactive |
| Cc1ccccc1NC(=O)Cn1c(=O)n(CC2CCC(C(=O)NCCc3ccccc3)CC2)c(=O)c2ccccc21 (stereo unspecified) | inactive |
| Cc1cc(=O)n(CC(=O)Nc2cccc([N+](=O)[O-])c2)c(-n2nc(C)cc2C)n1 | inactive |
| COC(=O)c1cc(S(=O)(=O)N2CCN(c3cc(Cl)ccc3C)CC2)c[nH]1 | inactive |
| Cc1cc(C(=O)NNC(=S)Nc2ccccc2C)cs1 | inactive |
| COc1ccc(N2CCN(C(=O)c3ccc(N4CCCCS4(=O)=O)cc3)CC2)cc1 | 50.1 µM (active) |
| CCOc1ccc(NC(=O)c2c(NCc3cccc(OC)c3OC)sc3c2CCC3)cc1 | inactive |
| O=C(CCc1ccccc1)NCCc1cccs1 | inactive |
| N/C(=N\OC(=O)c1ccc([N+](=O)[O-])cc1)c1ccccn1 | inactive |
| COc1ccc(CCNC(=O)c2cc(=O)c3c(C)cc(C)cc3o2)cc1OC | inactive |
| CCc1ccc(C(=O)CC2(O)C(=O)N(CCc3ccccc3)c3ccc(Br)cc32)cc1 (stereo unspecified) | inactive |
| O=C(Nc1cc2c3c(c1)C1CCCC1CN3CC1CCCC21)c1ccc([N+](=O)[O-])cc1 (stereo unspecified) | 11.2 µM (active) |
| O=C1/C(=C\c2ccccc2Cl)SC(=S)N1CCC(=O)N1CCCc2ccccc21 | inactive |
| COc1cccc(N2C(=O)C3CCCN3C2c2ccc(F)cc2)c1 (stereo unspecified) | inactive |
| CCCCCC(=O)Nc1ccc(S(=O)(=O)Nc2ccc(Cl)nn2)cc1 | inactive |
| Oc1ccc(Br)cc1C=Nc1ccc2[nH]ncc2c1 | inactive |
| Cc1ccc(C2C=C(c3ccc(Cl)cc3)Nc3nc(NC(=O)CCC(=O)O)nn32)cc1 (stereo unspecified) | 79.4 µM (active) |

| Structure (SMILES) | Potency |
| --- | --- |
| CCOC(=O)c1ccc(NC2=CC(c3ccc(OCC)cc3)N(c3ccc(C(=O)OCC)cc3)C2=O)cc1 (stereo unspecified) | inactive |
| COc1ccc(C2=NC(c3ccncc3)=Nc3ccc(Br)cc3N2)cc1 | 28.2 µM (active) |
| Cc1ccc(CNC(=O)c2c(O)nc3c(C)cccn3c2=O)cc1 | inactive |
| O=C(CCOc1ccccc1)N(Cc1cccnc1)c1nc2ccc(Cl)cc2s1 | inactive |
| Cc1cc(=O)n(C)c(=O)n1CCCNc1ccccc1 | 50.1 µM (active) |
| Cc1ccccc1CNC(=O)c1ccc(NC(=O)N2CCCCc3ccccc32)cc1 | inactive |
| COc1ccc(C(=O)Nc2ccccc2C(=O)N2CCN(c3ccccc3)CC2)cc1 | inactive |
| Cc1cc(=O)n2[nH]c(-c3sccc3-n3c(C)ccc3C)cc2n1 | 50.1 µM (active) |
| N#Cc1ccccc1CN1C(=O)S/C(=C/c2cccn2-c2cccc(C(=O)O)c2)C1=O | 25.1 µM (active) |
| O=C(NCCCn1ccnc1)C(=O)NCC1OCCN1S(=O)(=O)c1cc(F)ccc1F (stereo unspecified) | 7.94 µM (active) |
| Cc1cccc(-n2ncc(C(=O)N3CCN(c4ccc(Cl)cc4)CC3)c2C2CCN(C(=O)OC(C)(C)C)CC2)c1 | inactive |
| CN1C(=O)/C(=C/c2ccco2)SC1=Nc1cccc(C(=O)O)c1 | 50.1 µM (active) |
| CCOc1cc(C(=O)O)ccc1OCCOc1ccccc1 | inactive |
| CCOC(=O)c1c(C)[nH]c(C)c1S(=O)(=O)N1CCCC(C(=O)NCc2ccccc2Cl)C1 (stereo unspecified) | inactive |
| Cc1cc(C)nc(N/N=C/c2c(C)oc3ccccc23)n1 | inactive |
| Cc1cc(NS(=O)(=O)c2ccc3oc(=O)c4ncn(C)c4c3c2)ccc1Br | inactive |
| Cc1cccc(OCCSc2nc3ccc(NC(=O)COc4ccccc4C)cc3s2)c1 | inactive |
| Cc1ccccc1NC(=O)c1cc(S(=O)(=O)Nc2cccc(C(=O)O)c2)ccc1Cl | inactive |
| Cc1ccc(CCNC(=O)C2CCN(c3nnc(-n4cccc4CNc4ccc(C)cc4)s3)CC2)cc1 | inactive |
